# Screening data as filed in PubChem.
# SW480 rerep – induces DNA re-replication in SW480 colon adenocarcinoma cells; SW480 DNA re-replication, Hoechst DNA content imaging, 48 h; Potency, µM (highest dose often 46.1 µM), hits mostly activators; 340,000 tested, 1.8% active; AID 624297; further: nearly all actives have a fitted effect of over 55% in size
#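 Treated cells incubate 48 hr (37 C, 5% CO2), are stained 40 min with Hoechst, and nuclear fluorescence is enumerated; a rise in nuclei with high DNA signal marks re-replication.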
# KB-V1 MDR tox – KB-V1 MDR subline cytotoxicity; 400,000 tested, 3.4% active; Potency, µM (top dose mostly 46.1 µM), usual class: cytotoxic; KB-V1 MDR cells viability, CellTiter-Glo, 72 h; further: nearly all actives have a fitted effect of over 60% in size
#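 KB-V1 MDR subline cells in DMEM (phenol-red free, 10% FBS) exposed to compounds in qHTS concentration series for 72 h at 37 degrees C. Viability read by CellTiter-Glo luminescence; concentration-effect curves fitted after normalization and correction.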
# PINK1 expr mod – changes PINK1 expression | PINK1 immunofluorescence, high-content cytometry, 24 h | Potency, µM (titrated, usually from 76.6 µM), actives largely listed as activators | 410,000 tested, 0.2% active; active means well fitted activation curve with a large enough effect; inconclusive means small, poorly fitted or top-dose-only effect; cell line not stated here; further: nearly all actives have a fitted effect of over 65% in size
#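 PINK1 protein, normally rapidly degraded, was detected by immunofluorescence after 24 hour compound treatment of a stable cell line. Titration data (5 concentrations) came from laser-scanning cytometry, with CCCP-treated wells as controls.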
# KB-3-1 tox – kills parental KB-3-1 adenocarcinoma cells | 400,000 tested, 1.4% active | Potency, µM (titrated, usually from 46.1 µM), usual class: cytotoxic | KB-3-1 viability, CellTiter-Glo ATP luminescence, 72 h | AID 1347075; further: nearly all actives have a fitted effect of over 60% in size
#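 KB-3-1 parental drug-naive adenocarcinoma cells in DMEM/10% FBS, incubated 72 h at 37 C with pin-transferred compounds across a concentration series. Viability by CellTiter-Glo luminescence; concentration-response curves fitted after normalization.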
# ALOX12 inh – ALOX12 (human) lipoxygenase inhibition. P18054. purified 12hLO, xylenol orange hydroperoxide absorbance. Potency, µM (highest dose often 108 µM), usual class: inhibitors. 580,000 tested, 1.1% active. AID 1671190
# Target sequence (P18054 whole entry, looked up): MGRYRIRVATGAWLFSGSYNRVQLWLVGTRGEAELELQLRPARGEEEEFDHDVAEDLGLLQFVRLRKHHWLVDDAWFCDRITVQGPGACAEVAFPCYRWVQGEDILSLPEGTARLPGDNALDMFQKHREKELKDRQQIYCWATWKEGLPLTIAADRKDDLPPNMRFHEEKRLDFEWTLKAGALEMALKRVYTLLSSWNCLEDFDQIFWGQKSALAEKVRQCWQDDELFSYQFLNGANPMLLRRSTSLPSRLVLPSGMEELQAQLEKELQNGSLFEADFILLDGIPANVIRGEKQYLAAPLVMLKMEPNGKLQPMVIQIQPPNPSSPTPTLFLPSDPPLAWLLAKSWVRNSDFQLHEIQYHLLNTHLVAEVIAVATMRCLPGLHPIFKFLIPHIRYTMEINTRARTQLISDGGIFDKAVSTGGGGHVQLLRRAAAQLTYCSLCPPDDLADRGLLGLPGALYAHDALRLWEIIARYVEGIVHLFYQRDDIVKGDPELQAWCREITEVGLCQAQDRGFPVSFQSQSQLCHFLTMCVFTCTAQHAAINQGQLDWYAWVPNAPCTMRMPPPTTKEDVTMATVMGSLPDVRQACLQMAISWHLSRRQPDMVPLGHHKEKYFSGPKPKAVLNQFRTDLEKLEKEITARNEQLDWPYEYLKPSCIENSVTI
#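 Purified human 12hLO at 150 nM in 25 mM Hepes, 0.01% Triton X-100, pH 7.0, preincubated 15 min at room temperature with compound. Reaction started with 40 uM arachidonic acid, 30 min at room temperature. Hydroperoxide measured by Fe-xylenol orange, 573/405 nm absorbance ratio.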
# MCF10A rereplic – induces DNA re-replication in MCF 10a normal breast cells; Potency, µM (highest dose often 46.1 µM), actives largely listed as activators; 350,000 tested, 2.9% active; AID 624296; MCF 10A DNA re-replication, Hoechst nuclear intensity, 48 h; further: nearly all actives have a fitted effect of over 50% in size
# Hits are given with their value; . = inactive; ? = inconclusive; / = no result shown; [ ] = dose if it differs, or a comment. The list is not random: actives were taken first. Their share in the collection is about 5.8%. Unless noted, the call rests on the fitted dose curve; in most records, active means well fitted curve in the direction sought with a large enough effect; inconclusive means small, poorly fitted or top-dose-only effect, or another doubt; inactive means no such curve, though single readings can be large; an effect the other way counts as inactive or inconclusive.
SMILES,SW480 rerep,KB-V1 MDR tox,PINK1 expr mod,KB-3-1 tox,ALOX12 inh,MCF10A rereplic
Cc1ccc(-c2ccc(/C=C3\C(=O)ON=C3c3ccccc3)o2)c([N+](=O)[O-])c1,?,.,.,.,4.5µM,?
COc1cccc(OC)c1OCCCNC1CCCC1,6.5µM,.,.,.,?,.
COc1ccc(-c2nc(SC(C)C(=O)NCC3CCCO3)n[nH]2)cc1 (centres undefined),16µM,.,.,?,.,13µM
CC(=NCCc1c(C)[nH]c2ccc(C)cc12)C1=C(O)CC(c2ccccc2)CC1=O (centres undefined),6.51µM,5.8µM,.,5.8µM,.,2.31µM
CCCn1nc(SCC(=O)OCC)n2c(=O)c3c(nc12)-c1ccccc1CC3(C)CC (centres undefined),/,/,/,/,.,/
Cc1cccc(-n2cc(CNCCc3nc(C)cc(C)n3)c(-c3cccc(F)c3)n2)c1,23.1µM,.,.,.,?,4.11µM
Cc1cc(C2=NNC(=Nc3ccccc3)SC2)c(C)n1C,.,.,.,.,14.1µM,.
COC(=O)c1[nH]c2ccc(C)cc2c1NC(=O)CCN1CCCCC1,/,/,/,/,.,/
COc1ccc(OC)c(Nc2nc(C3CC3)nc3c2nnn3Cc2ccccc2)c1,.,2.1µM,.,.,.,.
Cc1cc(C)c(OCC(=O)Nc2ccccc2N2CCCCC2)c(C)c1,?,16µM,?,.,.,.
Cc1nn2c(NCCCN3CCOCC3)c3c(nc2c1-c1ccccc1)CCC3,.,?,.,.,.,.
CCc1c(C)sc(NC(=O)C2CCCCC2)c1C#N,/,/,/,/,8.9µM,/
Cc1ccc(-c2cnc(C3CC3)o2)cc1S(=O)(=O)Nc1ccccc1,.,?,.,7.31µM,/,?
CCCS(=O)(=O)Nc1ccc2c(c1)CC(=O)N2CC,/,/,/,/,.,/
CCOC(=O)N1CCN(c2ncnc3scc(-c4ccc(Cl)cc4)c23)CC1,.,?,.,.,/,.
Cc1ccc(S(=O)(=O)N2CCN(CCc3ccccc3)CC2)c(C)c1,.,?,.,.,?,?
Cc1nn(-c2ccc(F)cc2)c2sc(C(=O)OCC(=O)Nc3ccccc3OC(F)F)cc12,/,/,/,/,.,/
CCCc1nc(-c2cc3ccc(C)cc3[nH]c2=O)no1,.,12µM,.,.,.,.
CC(NCC(=O)NCCc1ccc(S(N)(=O)=O)cc1)c1ccc(F)cc1 (centres undefined),26µM,.,.,.,.,.
Cc1ccc(S(=O)(=O)N(C)c2ccc3c(c2)C(=O)c2ccccc2-3)cc1,/,20.6µM,.,?,.,/
COc1ccc(-c2coc(CCC(=O)N3CCN(c4cc(C)ccc4C)CC3)n2)cc1,.,?,.,.,20µM,?
CC1Cc2ccccc2N1C(=O)c1cc2c(=O)n3ccccc3nc2n1C (centres undefined),.,5.8µM,.,?,.,?
Cc1nnc(SC(C)C(=O)c2c[nH]c3ccccc23)s1 (centres undefined),/,/,/,/,.,/
CCCCCCc1cc2cc(C(=O)Nc3ccccc3OC)c(=O)oc2cc1O,?,?,?,?,.,0.651µM
CCCN1CCC(N2CCN(c3ccc([N+](=O)[O-])cc3)CC2)CC1,.,.,.,.,0.891µM,.
SMILES,SW480 rerep,KB-V1 MDR tox,PINK1 expr mod,KB-3-1 tox,ALOX12 inh,MCF10A rereplic
Nc1cccc(S(=O)(=O)c2cccc(N)c2)c1,.[9.22 µM],.,.,.,.,.
COc1ccccc1N1CCN(C(=O)c2nc(SC)ncc2Cl)CC1,/,4.1µM,.,4.1µM,.,/
O=S(=O)(NCCCn1ccc2ccccc21)c1ccc(F)c(F)c1,/,/,/,/,.,/
Cc1c(/C=N/NC(=O)c2ccc(O)cc2)c2ccccn2c1C(=O)c1ccc(F)cc1,.,18µM,.,?,.,.
Cc1ccc(CN2CCC(CNC(=O)Nc3cccc(C)c3C)C2)cc1 (centres undefined),/,.,.,.,.,/
CCOc1cc(/C=C2/NC(=O)NC2=O)ccc1OCc1ccc(Cl)cc1Cl,/,/,/,/,.,/
COc1ccc(-c2cccc(CCC(=O)N3CCN(c4cc(C)ccc4C)CC3)c2)cc1,?,.,.,.,.,?
O=C(CCN1C(=O)/C(=C\c2ccccc2F)SC1=S)N1CCOCC1,/,.,.,.,?,/
N#C/C(=C\c1ccc(-c2ccccc2Cl)o1)c1ccc(Cl)cc1,/,/,/,/,.,/
Cc1cccc(N(CC(=O)NCc2ccccc2)C(=O)Cn2nnc(-c3ccc(C)o3)n2)c1,.,2.9µM,.,.,.,.
N=C1/C(=C/c2cccn2CCOc2ccccc2)C(=O)N=C2SC=C(c3ccccc3)N12,18µM,3.7µM,.,?,?,1.3µM
CC(=O)NCCNc1ncnc2ccc(-c3ccccc3Cl)cc12,/,/,.,/,32µM,/
COc1ccc(N2CSC3=C(C#N)C(c4cc(OC)c(OC)cc4OC)CC(=O)N3C2)c(OC)c1 (centres undefined),.,.,.,.,28.2µM,.
Cc1nnc(NCc2ccco2)c2ccccc12,.[9.22 µM],.,.,.,.,.
Cc1sc2nc(SCC(=O)N3CCOCC3)[nH]c(=O)c2c1-c1ccccc1,.,/,.,/,32µM,.
COc1cc(C)c(S(=O)(=O)N2CCOCC2)cc1C,8.2µM,.,.,.,.,3.26µM
Cc1onc(-c2ccccc2Cl)c1C(=O)N1CCCC1,.,.,.,.,.,.
COC(=O)c1sc2ccccc2c1NC(=O)c1ccc(S(=O)(=O)N2CCCCC2C)cc1 (centres undefined),.,16µM,.,.,.,.
CCOC(=O)C1=C(N)Oc2cc(O)ccc2C1c1cccnc1 (centres undefined),.,.,.,.,.,.[0.0737 µM]
C[S+](=O)([O-])N1CC2(CCCN(Cc3ccc(Cl)cc3)C2)Cc2ccccc21 (centres undefined),/,/,/,/,.[6.33 µM],/
COc1cccc(NC(=O)c2ccccc2Oc2ccccc2)c1,.,.,.,.,.,.
CN(C)CCCN1C(=O)c2cccc3c(Br)ccc(c23)C1=O,?,?,.,?,.,7.31µM
COc1ccc(-n2c(SCC(=O)Nc3ccc4c(c3)OCO4)nc3c(c2=O)SCC3)cc1,.,.,.,.,.,.
Cc1ccc(NC(=O)CCc2ncc(-c3ccccc3F)o2)cc1C,/,/,/,/,.,/
N#Cc1ccc(CCC(=O)O)cc1,/,/,/,/,28µM,/
O=C1NC[C@H](Cc2ccccc2)N(CCc2cccc(F)c2)C1=O,.,?,.,.,.,.
Cc1cc(C(=O)NNC(=O)Nc2ccc(Cl)cc2)no1,.,.,.,.,.,.
CC(=O)OCCCN1C(=O)c2ccc(Br)cc2C1=O,.,.,.,.,.,.
CN(Cc1ccccc1)CC1(O)CCCN(CCCc2ccccc2)C1=O (centres undefined),/,/,/,/,.,/
